In the supplement of paper PMC6555819:

Tests used:
Experiment in all cases: PBM binding z-score (relative to random genomic background probes); higher = stronger binding; sequences stand for … in GC…GCGATTGACAGCGTAGAATGAAGG
[1] = tested on: LXRa:RXRa (NR concentration 270 nM, RXRa partner concentration 90 nM)
How it was run: (§1)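 Regression normalization was applied to scanned fluorescence from custom Agilent 4×180K protein-binding microarrays. Before scanning, arrays were incubated 1 h with ligand-free nuclear receptor dimers, and binding was detected with antibodies against each partner (one per run). Binding z-scores use the random background probes as reference.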

[2] = tested on: LXRa homodimer (NR concentration 270 nM)
How it was run: as §1

[3] = tested on: LXRb homodimer (NR concentration 270 nM)
How it was run: as §1

[4] = tested on: PPARa:RXRa (NR concentration 270 nM, RXRa partner concentration 90 nM)
How it was run: as §1

[5] = tested on: PPARg:RXRa (NR concentration 180 nM, RXRa partner concentration 90 nM)
How it was run: as §1

[6] = tested on: PPARg:RXRa 270nM:90nM, anti-RXR (NR concentration 270 nM, RXRa partner concentration 90 nM)
How it was run: as §1

[7] = tested on: PPARg:RXRa 30nM:10nM, anti-RXR (NR concentration 30 nM, RXRa partner concentration 10 nM)
How it was run: as §1

[8] = tested on: PPARg:RXRa 90nM:30nM, anti-RXR (NR concentration 90 nM, RXRa partner concentration 30 nM)
How it was run: as §1

[9] = tested on: PPARg:RXRa DBDmut IVT, anti-RXR (DBD mutation: RXRa K156A/R161A, NR concentration 270 nM, RXRa partner concentration 90 nM)
How it was run: as §1

[10] = tested on: FXR:RXRa (NR concentration 270 nM, RXRa partner concentration 90 nM)
How it was run: as §1

Sequence	PBM binding z-score [1]	PBM binding z-score [2]	PBM binding z-score [3]	PBM binding z-score [4]	PBM binding z-score [5]	PBM binding z-score [6]	PBM binding z-score [7]	PBM binding z-score [8]	PBM binding z-score [9]	PBM binding z-score [10]
AGTCAAAGTTTATCTAGGTAACGTAAGATATGCT	0.263	0.141	-0.331	2.17	2.44	2.51	0.904	1.95	2.68	–
CGTCCAAGGTCATAGAGGTCAGTGAATGCCGAGT	6.21	5.25	1.36	5.85	5.9	6.21	2.57	4.71	4.3	–
CCGAGGAGGTTACGAGGGGGCATTCAGTGCGAAT	–	1.63	–	–	2.38	3.52	0.838	2.45	1.54	4.41
CGAACTAGGTCAAGGACAGTAAATCTCCGCACGC	2.4	0.115	-0.249	4.71	7.56	6.25	3.88	6.02	7.9	–
TGTCAAAGTTCAAAGGTTACGTAAGTATCCACAC	–	5.25	2.03	–	–	8.17	5.91	8.13	0.119	7.49
ACTCGGATGACAAAGGTCAGAGCTACGCCAGTGA	–	1.58	0.503	–	4.68	5.37	3.76	5.58	0.169	3.55
CCGAGTAGGTTACTAGGGGGCATTCAGTGCGAAT	–	6.06	–	–	2.37	3.48	1.14	2.93	4.55	2.3
TAGCCTAGGTCACATCGGGCCAGTATACGCTATA	3.44	0.038	0.0362	3.16	2.64	2.61	0.683	1.59	2.1	–
ATCGAAAGGTCGAAGGTGCGTATACCCACCCGAA	3.22	0.0571	0.0928	4.12	3.21	3.25	1.01	2.44	-0.0152	–
AGAATGAGGTTAAACGTAGATCAGGGAAGAAAGT	–	-0.194	0.141	–	4	4.04	1.87	3.12	6.01	4.05
TAGCCTAGGTTATGGGCCAGTATACCACGCGAAC	–	-0.332	-0.441	–	0.643	0.89	-0.0157	0.388	0.121	-0.238
CCTACTGGGTCAAAGGTCATTGATTCCAATGCTC	–	5.27	1.18	–	–	11.2	12.3	13	7.6	7.5
CGAACTAGGTCTAAGGACAGTGAAAGGCGACGTA	-0.762	-0.416	-1.3	0.792	2.4	3.45	1.89	3.31	2.2	–
CGAACTAGGTCGTCCAGGACAGTGAATACATTGA	0.121	-0.214	-0.486	2.09	2.47	1.89	0.4	1.39	5.71	–
TCTTGTAGGTCAATAGAGGTTAAGAAAGTGCGCT	–	3.93	1.17	–	6.67	5.94	4.32	5.5	7.07	4.77
AATACAGGGTCATCGTACGCCAGAGTACGCACAG	6.21	2.87	1.54	5.99	7.02	6.25	2.92	5.21	2.92	–
CGAACTAGGTCACCCAGGACAGTGAATACATTGA	2.03	0.478	-0.274	4.82	8.33	6.66	4.23	6.12	8.48	–
ATATGTAGGTTACATCCGGGTCATCCAGGCTATG	–	1.67	0.838	–	6.12	5.21	2.47	4.55	7.32	1.91
TCTAGTTGGTCACGGAGGTCCCACACGACGGGTA	–	0.0478	-0.115	–	0.739	1.93	3.06	2.25	1.68	-0.177
CAGCATAGGTCAGGGCCAGTATAGGAGGAACGTT	2.57	-0.16	-0.316	3.86	2.08	1.98	0.464	0.958	0.577	–
TCGCCTAGGTCATGGGCCAGTATACCACGCGAAC	–	0.142	-0.146	–	3.52	3.4	1.9	2.9	1.88	4.68
CCGAGAAGGTTACGAGGGGGCATTCAGTGCGAAT	–	1.76	–	4.3	1.9	2.99	0.996	1.72	1.32	4.03
CGAACTAGGTCAAGGGACAGTGAAAGGCGACGTA	2.17	-0.308	-0.604	4.78	8.6	7.25	5.85	7.35	7.79	–
AGAATGAGGTTAAGTTCAGGGAAACAGAATACAT	–	0.441	-0.00698	–	3.45	3.89	1.62	3.51	3.13	4.05
CCTACTGGGCCAAAAAGGTCATTGATGCCGATAA	–	3.19	-0.142	–	3.35	3.98	1.41	3.38	3.88	3.46
GGAACGAGGTCAAGTTGATAGCAGAGTTTGATGG	6.21	2.03	2.13	6.38	7.7	6.96	4.31	6.52	6.19	–
ACGCGGAGGACAAAGGTCAGAGCTACGCCAGTGA	4.13	1.02	0.25	4.75	7.04	6.29	4.31	6.15	0.442	–
